# Test results published in paper PMC5540273 (PLoS ONE, 2017).
# Test system: ROS1
# Details: concentration: 1 μM,replicates: in singlicate; n = 1
# 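Note: KINOMEscan kinase panel screen.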
row,SMILES,%Inh [%]
1,C[C@@H](Oc1cc(-n2cnc3ccc(-c4ccncc4)cc32)sc1C(N)=O)c1ccccc1Cl [GSK483724],42
2,CNC(=O)c1ccccc1Nc1nc(Nc2cccc(CS(C)(=O)=O)c2)ncc1C.O=CO [GSK1520489],90
3,COc1cc2c(Nc3ccc(NC(=O)c4ccccc4)cc3)ncnc2cc1OCCCN1CCOCC1 [GSK301329],3
4,O=C(Nc1ccc(Oc2ccc3nc(NC(=O)C4CC4)cn3n2)c(F)c1)c1cccn(-c2ccccc2)c1=O,0
5,COc1cc(Nc2nccc(N3CCC(NC(=O)c4cccc(C#N)c4)C3)n2)cc(OC)c1OC (stereo not drawn) [GSK1379751],9
6,CC(C)S(=O)(=O)N1CCN(Cc2ccc3c(c2)nc(NC(=O)c2ccsc2)n3C[C@H](O)c2ccccc2)CC1 [GW635815],20
7,Cn1ccc2ncnc(Oc3ccc(NC(=O)Nc4cccc(C(F)(F)F)c4)c(F)c3)c21,53
8,Cc1ccc2c(-c3ccnc(Nc4ccc(C(F)(F)F)cc4)n3)cnn2n1 [GW819776],41
9,C[C@@H]1CNc2c(sc3ccc4nc(-c5ccncc5)ccc4c23)C(=O)N1,14
10,Cn1ccc2ncnc(Oc3ccc(NC(=O)Nc4cccc(C(F)(F)F)c4)c(Cl)c3)c21,12
11,COc1cccc(OC)c1C(=O)Nc1cccc(-c2nn3ccccc3c2-c2ccnc(Nc3cccc(F)c3)n2)c1 [GSK361065],4
12,CN1CCN(CCCNc2nccc(-c3c(-c4ccc(F)cc4)nn4cc(C(N)=O)ccc34)n2)CC1 [GW622475],4
13,CCCC(=O)Nc1n[nH]c2ncccc12 [SB-601436],8
14,Cn1ccc2ncnc(Oc3ccc(NC(=O)Nc4cc(C(C)(C)C)on4)c(Cl)c3)c21,46
15,Cl.c1ccc(Oc2ccc(Nc3ccnc4cc(-c5ccc(CN6CCNCC6)o5)ccc34)cc2)nc1 [GW567142],0
16,CC(=O)Nc1ccc(-c2cc3ncnc(SCC(=O)O)c3s2)cc1,6
17,Cc1ccc(Nc2ccnc(Nc3ccc4c(c3)CS(=O)(=O)C4)n2)cc1O.Cl [GW579362],81
18,COc1cccc(C2=C(Nc3cccc(Cl)c3)C(=O)NC2=O)c1 [SB-341556],0
19,OCCn1cc(-c2cnc3nnn(Cc4ccc5ncccc5c4)c3n2)cn1,0
20,Cn1ccc2ncnc(Oc3ccc(NC(=O)Nc4cncc(C(F)(F)F)c4)c(Cl)c3)c21,0
21,CN(c1cccc(CNc2nc(Nc3ccc4c(c3)CC(=O)N4)ncc2C(F)(F)F)c1)S(C)(=O)=O,89
22,Cl.Cl.NC[C@H](CC1CCCCC1)NC(=O)c1ccc(-c2ccnc3[nH]ccc23)s1 [GSK1581428],26
23,N#Cc1cccc(C(=O)NC2CCN(c3ccnc(Nc4ccc(F)cc4)n3)C2)c1 (stereo not drawn) [GSK1379708],13
24,c1ccc(Oc2ccc(Nc3ccnc4ccc(-c5ccccn5)cc34)cc2)cc1 [GW407034],10
